Data as given in PubChem BioAssay (NCI).
Compounds without any hit were thinned out: in the full panel of roughly 83,000, 20% have a hit.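 Treatment: one concentration, 48 hours, 96-well format. Scoring: percent growth, with anything below 10 considered active.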 A number with no mark means an inactive call. Calls of active or inactive are those of the source.

Assays:
Assay in all cases: NCI-60 one-dose screen, 48 h (100 = growth as untreated, 0 = no growth, -100 = all killed)
Conditions in all cases: 10 µM unless noted
NCI-H23 lung = tested on: NCI-H23 lung
NCI-H226 lung = tested on: NCI-H226 lung
NCI-H322M lung = tested on: NCI-H322M lung
HOP-62 NSCLC = tested on: HOP-62 NSCLC
NCI-H460 lung = tested on: NCI-H460 lung
HOP-92 NSCLC = tested on: HOP-92 NSCLC
NCI-H522 lung = tested on: NCI-H522 lung
A549/ATCC NSCLC = tested on: A549/ATCC NSCLC
786-0 renal = tested on: 786-0 renal
COLO 205 colon = tested on: COLO 205 colon
DU-145 prostate = tested on: DU-145 prostate
MALME-3M melanoma = tested on: MALME-3M melanoma
MDA-MB-231 breast = tested on: MDA-MB-231 breast
RXF 393 renal = tested on: RXF 393 renal
SF-268 CNS = tested on: SF-268 CNS
SF-295 CNS = tested on: SF-295 CNS
SF-539 CNS = tested on: SF-539 CNS
UACC-257 melanoma = tested on: UACC-257 melanoma
M14 melanoma = tested on: M14 melanoma

Row | SMILES | growth (NCI-H23 lung) | growth (NCI-H226 lung) | growth (NCI-H322M lung) | growth (HOP-62 NSCLC) | growth (NCI-H460 lung) | growth (HOP-92 NSCLC) | growth (NCI-H522 lung) | growth (A549/ATCC NSCLC) | growth (786-0 renal) | growth (COLO 205 colon) | growth (DU-145 prostate) | growth (MALME-3M melanoma) | growth (MDA-MB-231 breast) | growth (RXF 393 renal) | growth (SF-268 CNS) | growth (SF-295 CNS) | growth (SF-539 CNS) | growth (UACC-257 melanoma) | growth (M14 melanoma)
1 | COc1cccc2c1C(=O)c1c(O)c3c(c(O)c1C2=O)C[C@](O)(C(=O)CO)C[C@H]3O[C@@H]1C[C@@H](NC(=O)CCCN(C)C2(c3ccc(F)cc3)CC3CCC2C3)[C@H](O)[C@@H](C)O1 (some centres not stated) | -59.7% (active) | 65.2% | 49.1% | 58.5% | -86.8% (active) | 48.7% | -82.7% (active) | -80.1% (active) | -94.2% (active) | -76.2% (active) | -48.4% (active) | -83.2% (active) | -76.4% (active) | -95.8% (active) | -82.4% (active) | -92.9% (active) | -81.6% (active) | -26.9% (active) | -86.8% (active)
2 | COc1cc2c(cc1OC)C(Sc1ccc(SC)cc1)c1c(nc(N)c(C#N)c1N)O2 (configuration not stated) | -56.1% (active) | -65.7% (active) | -86.9% (active) | -46.3% (active) | -79% (active) | -23.7% (active) | -92.6% (active) | -63.5% (active) | -80.7% (active) | -79% (active) | -75.8% (active) | -67% (active) | -67.4% (active) | -75.9% (active) | -36.6% (active) | -56.3% (active) | -95.3% (active) | -51.2% (active) | -80.6% (active)
3 | CCOC(=O)C(C)(C#N)C1C=CCCC1 (configuration not stated) | 83.3% | 97.9% | 80.4% | 89.8% | 98.8% | 78.2% | 104% | 92.5% | 87% | 106% | 97.1% | 102% | 95.5% | 98.8% | 93.8% | 84.3% | 91.8% | 93.6% | 81.2%
4 | COc1ccc(CN2c3ccccc3Sc3ccccc32)c(C(F)(F)F)c1 | 43.9% | 57.7% | 49.1% | 41% | 9.92% (active) | 39.4% | -46.3% (active) | 33.2% | 41.9% | -29.1% (active) | 21% | 92.7% | 40.6% | -9.74% (active) | 56.4% | 2.22% (active) | -12.4% (active) | 53.9% | 7.59% (active)
5 | Clc1ccc2c(NCCCCNc3nc(N4CCCCC4)nc4ccccc34)ccnc2c1 | 53.1% | 35.8% | 6.86% (active) | -11.1% (active) | 6.3% (active) | -35.3% (active) | -18.6% (active) | 16.2% | -90.3% (active) | -64.5% (active) | 27.6% | -81.8% (active) | -51.3% (active) | -62.8% (active) | 19.9% | -54.8% (active) | -86.7% (active) | -83.5% (active) | -84.6% (active)
6 | COc1cc2c(cc1O)CC[C@@H]1[C@@H]2CC[C@]2(C)[C@@H](NCCN(C)C)CC[C@@H]12 | -77.2% (active) | -86.2% (active) | -91.6% (active) | -76.3% (active) | -84.7% (active) | -81.7% (active) | -94.3% (active) | -81.6% (active) | -84.3% (active) | -71% (active) | -94.3% (active) | -72.5% (active) | -82.6% (active) | -95.7% (active) | -78.8% (active) | -88.5% (active) | -86.5% (active) | -84.9% (active) | -63.7% (active)
7 | O=C1c2ccccc2OC=C(c2ccccc2)N1CCCCNc1ccc(S(=O)(=O)Nc2ncccn2)cc1 | 101% | 91.4% | 92.8% | 90.1% | 103% | 75.8% | 82.9% | 81.3% | 90.6% | 114% | 109% | 110% | 96.8% | 98.9% | 91% | 94% | 102% | 91.6% | 99.6%
8 | N#Cc1nnn(-c2ccc(S(N)(=O)=O)cc2)c1NCC(=O)c1ccccc1 | 98% | 88.2% | 91.2% | 91.7% | 101% | 86.6% | 83.9% | 93.3% | 102% | 104% | 106% | 96.4% | 95.1% | 113% | 93.6% | 100% | 116% | 88.4% | 97.5%
